According to the supplement of paper PMC10849652:
Of roughly 7,900 targets only a part is listed; those with a hit were picked by preference. About 0.6% of all pairs of compound and target were hits. A number with no mark means an inactive call.

Experiments:
Assay in all cases: log2 fold change, soluble protein after heating vs DMSO (PISA); higher = thermal stabilisation; K562 cells, 10 uM, 30 min; active = over 0.2 and 3.5 SD of the protein, either way, in both replicates (recomputed)
saracatinib = compound: CN1CCN(CCOc2cc(OC3CCOCC3)c3c(Nc4c(Cl)ccc5c4OCO5)ncnc3c2)CC1 [saracatinib]
How it was run: (§1)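 K562 cells at 2×10^6 cells/mL were treated with 10 μM compound for 30 min. Aliquots were heated for 3 min across 48°C-58°C, pooled, and extracted in PBS with 0.5% NP-40 at 4°C; soluble protein was the supernatant after 21,000xg for 90 min. Soluble protein was quantified by TMTpro 16plex LC-MS/MS with channel sums equalised, and reported as log2 fold change in thermal stability against DMSO controls, with values from duplicates.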

sotrastaurin = compound: CN1CCN(c2nc(C3=C(c4c[nH]c5ccccc45)C(=O)NC3=O)c3ccccc3n2)CC1 [sotrastaurin]
How it was run: as §1

alvocidib = compound: CN1CC[C@H](c2c(O)cc(O)c3c(=O)cc(-c4ccccc4Cl)oc23)[C@H](O)C1 [alvocidib]
How it was run: as §1

Tubastatin A = compound: CN1CCc2c(c3ccccc3n2Cc2ccc(C(=O)NO)cc2)C1 [Tubastatin A]
How it was run: as §1

[1] = compound: CNC(=O)C1=CC=CC=C1NC2=NC(=NC=C2Cl)NC3=C(C=C(C=C3)N4CCOCC4)OC
How it was run: as §1

defactinib = compound: CNC(=O)c1ccc(Nc2ncc(C(F)(F)F)c(NCc3nccnc3N(C)S(C)(=O)=O)n2)cc1 [defactinib]
How it was run: as §1

rucaparib = compound: CNCc1ccc(-c2[nH]c3cc(F)cc4c3c2CCNC4=O)cc1 [rucaparib]
How it was run: as §1

[2] = compound: CNc1nc(-c2ccc3c(N)n[nH]c3c2)cc(N2C[C@@H](C(=O)NC3CCCCC3)CC[C@H]2C)n1
How it was run: as §1

encorafenib = compound: COC(=O)N[C@@H](C)CNc1nccc(-c2cn(C(C)C)nc2-c2cc(Cl)cc(NS(C)(=O)=O)c2F)n1 [encorafenib]
How it was run: as §1

[3] = compound: COC(=O)[C@H](CCSC)NC(=O)C1=C(C=C(C=C1)NC[C@H](CS)N)C2=CC=CC=C2
How it was run: as §1

[4] = compound: COC1=CC=C(C=C1)CN2C=CC3=C2C=C(C=C3)C(=O)NO
How it was run: as §1

filanesib = compound: CON(C)C(=O)N1N=C(c2cc(F)ccc2F)S[C@@]1(CCCN)c1ccccc1 [filanesib]
How it was run: as §1

zotarolimus = compound: CO[C@H]1C[C@@H]2CC[C@@H](C)[C@@](O)(O2)C(=O)C(=O)N2CCCC[C@H]2C(=O)O[C@H]([C@H](C)C[C@@H]2CC[C@H](n3cnnn3)[C@H](OC)C2)CC(=O)[C@H](C)/C=C(\C)[C@@H](O)[C@@H](OC)C(=O)[C@H](C)C[C@H](C)/C=C/C=C/C=C/1C [zotarolimus]
How it was run: as §1

idasanutlin = compound: COc1cc(C(=O)O)ccc1NC(=O)[C@@H]1N[C@@H](CC(C)(C)C)[C@](C#N)(c2ccc(Cl)cc2F)[C@H]1c1cccc(Cl)c1F [idasanutlin]
How it was run: as §1

alisertib = compound: COc1cc(Nc2ncc3c(n2)-c2ccc(Cl)cc2C(c2c(F)cccc2OC)=NC3)ccc1C(=O)O [alisertib]
How it was run: as §1

[5] = compound: COc1cc2nc(-c3cc(F)ccc3O)nc(N[C@@H]3CNC[C@H]3C(C)(C)O)c2cc1OC
How it was run: as §1

gefitinib = compound: COc1cc2ncnc(Nc3ccc(F)c(Cl)c3)c2cc1OCCCN1CCOCC1 [gefitinib]
How it was run: as §1

[6] = compound: COc1cccc2cc(-c3nc([C@H]4CC[C@H](C(=O)O)CC4)n4ncnc(N)c34)[nH]c12
How it was run: as §1

lapatinib = compound: CS(=O)(=O)CCNCc1ccc(-c2ccc3ncnc(Nc4ccc(OCc5cccc(F)c5)c(Cl)c4)c3c2)o1 [lapatinib]
How it was run: as §1

pictilisib = compound: CS(=O)(=O)N1CCN(Cc2cc3nc(-c4cccc5[nH]ncc45)nc(N4CCOCC4)c3s2)CC1 [pictilisib]
How it was run: as §1

Chain of UniProt Q8N108 (Q8N108 whole entry, looked up): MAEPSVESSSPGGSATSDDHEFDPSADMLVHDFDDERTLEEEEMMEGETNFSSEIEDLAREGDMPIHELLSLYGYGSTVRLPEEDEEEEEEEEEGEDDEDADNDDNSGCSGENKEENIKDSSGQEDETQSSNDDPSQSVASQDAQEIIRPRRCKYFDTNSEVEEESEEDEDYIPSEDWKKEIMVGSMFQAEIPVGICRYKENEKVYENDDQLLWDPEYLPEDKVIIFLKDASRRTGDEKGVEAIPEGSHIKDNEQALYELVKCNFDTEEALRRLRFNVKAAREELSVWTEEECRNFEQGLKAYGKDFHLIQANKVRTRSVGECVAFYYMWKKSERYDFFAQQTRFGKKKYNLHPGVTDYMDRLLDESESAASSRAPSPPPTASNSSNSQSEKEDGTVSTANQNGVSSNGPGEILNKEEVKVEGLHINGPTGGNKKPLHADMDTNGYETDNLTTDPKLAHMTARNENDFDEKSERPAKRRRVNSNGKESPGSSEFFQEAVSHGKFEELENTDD
Chain of UniProt P10620 (P10620 whole entry, looked up): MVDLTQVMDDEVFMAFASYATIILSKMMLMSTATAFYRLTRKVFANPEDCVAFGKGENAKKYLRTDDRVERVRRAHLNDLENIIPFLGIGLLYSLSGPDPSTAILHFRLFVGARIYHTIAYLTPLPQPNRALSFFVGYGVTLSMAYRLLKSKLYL
Chain of UniProt Q8NC54 (Q8NC54 whole entry, looked up): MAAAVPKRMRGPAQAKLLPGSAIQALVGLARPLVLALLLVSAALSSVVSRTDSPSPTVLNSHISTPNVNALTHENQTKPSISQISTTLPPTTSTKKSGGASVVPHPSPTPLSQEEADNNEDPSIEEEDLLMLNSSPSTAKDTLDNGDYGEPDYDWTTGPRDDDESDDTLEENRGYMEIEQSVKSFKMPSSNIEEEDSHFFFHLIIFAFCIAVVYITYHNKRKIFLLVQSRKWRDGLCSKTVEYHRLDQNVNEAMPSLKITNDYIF
Chain of UniProt Q08431 (Q08431 whole entry, looked up): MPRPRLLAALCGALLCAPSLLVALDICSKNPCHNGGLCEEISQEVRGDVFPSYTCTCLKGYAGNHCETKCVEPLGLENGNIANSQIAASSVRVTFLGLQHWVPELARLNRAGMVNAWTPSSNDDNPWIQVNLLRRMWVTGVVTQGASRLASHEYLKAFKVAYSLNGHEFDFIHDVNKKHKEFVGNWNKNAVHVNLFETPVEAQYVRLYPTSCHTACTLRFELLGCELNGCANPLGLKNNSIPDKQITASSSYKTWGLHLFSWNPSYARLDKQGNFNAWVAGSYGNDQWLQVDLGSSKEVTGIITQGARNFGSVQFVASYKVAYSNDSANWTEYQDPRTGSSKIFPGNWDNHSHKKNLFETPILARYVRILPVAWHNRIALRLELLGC
Chain of UniProt A1L0T0 (A1L0T0 whole entry, looked up): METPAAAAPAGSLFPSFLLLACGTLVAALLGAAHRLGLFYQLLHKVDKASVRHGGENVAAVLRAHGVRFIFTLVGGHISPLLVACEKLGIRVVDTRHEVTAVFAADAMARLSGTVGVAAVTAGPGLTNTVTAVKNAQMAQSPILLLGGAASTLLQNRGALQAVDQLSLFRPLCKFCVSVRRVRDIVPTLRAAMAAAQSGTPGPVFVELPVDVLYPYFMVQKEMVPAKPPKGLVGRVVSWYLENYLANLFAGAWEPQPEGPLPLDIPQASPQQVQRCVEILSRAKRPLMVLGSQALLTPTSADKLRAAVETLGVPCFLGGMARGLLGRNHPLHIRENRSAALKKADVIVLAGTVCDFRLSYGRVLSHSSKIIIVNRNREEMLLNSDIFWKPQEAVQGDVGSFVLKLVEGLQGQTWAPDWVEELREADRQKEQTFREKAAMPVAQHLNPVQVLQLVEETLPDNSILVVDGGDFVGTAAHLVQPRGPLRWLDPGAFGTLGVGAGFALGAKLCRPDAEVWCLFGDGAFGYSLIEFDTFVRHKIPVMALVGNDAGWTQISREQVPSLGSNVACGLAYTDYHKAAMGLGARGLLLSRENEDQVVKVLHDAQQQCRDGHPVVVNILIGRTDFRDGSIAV
Chain of UniProt Q5XKP0 (Q5XKP0 whole entry, looked up): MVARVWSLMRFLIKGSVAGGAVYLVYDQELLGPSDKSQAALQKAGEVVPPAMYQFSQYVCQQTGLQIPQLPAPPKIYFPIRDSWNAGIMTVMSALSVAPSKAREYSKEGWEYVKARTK
Chain of UniProt P33947 (P33947 whole entry, looked up): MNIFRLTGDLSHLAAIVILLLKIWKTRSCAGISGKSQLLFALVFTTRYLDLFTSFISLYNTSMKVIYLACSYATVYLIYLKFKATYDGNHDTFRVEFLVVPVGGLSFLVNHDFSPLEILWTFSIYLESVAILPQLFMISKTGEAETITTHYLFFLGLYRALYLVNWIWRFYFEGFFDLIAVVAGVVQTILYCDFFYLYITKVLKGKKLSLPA
Chain of UniProt Q9GZY8 (Q9GZY8 whole entry, looked up): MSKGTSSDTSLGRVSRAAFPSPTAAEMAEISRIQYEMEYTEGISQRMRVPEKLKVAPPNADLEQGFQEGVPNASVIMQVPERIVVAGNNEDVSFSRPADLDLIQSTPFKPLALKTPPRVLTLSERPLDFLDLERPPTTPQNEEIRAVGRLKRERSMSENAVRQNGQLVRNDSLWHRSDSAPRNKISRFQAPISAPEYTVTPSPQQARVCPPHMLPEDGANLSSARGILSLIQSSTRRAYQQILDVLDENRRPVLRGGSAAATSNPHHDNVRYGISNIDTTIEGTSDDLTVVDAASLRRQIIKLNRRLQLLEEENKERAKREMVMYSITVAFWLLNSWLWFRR
Chain of UniProt Q8TBB5 (Q8TBB5 whole entry, looked up): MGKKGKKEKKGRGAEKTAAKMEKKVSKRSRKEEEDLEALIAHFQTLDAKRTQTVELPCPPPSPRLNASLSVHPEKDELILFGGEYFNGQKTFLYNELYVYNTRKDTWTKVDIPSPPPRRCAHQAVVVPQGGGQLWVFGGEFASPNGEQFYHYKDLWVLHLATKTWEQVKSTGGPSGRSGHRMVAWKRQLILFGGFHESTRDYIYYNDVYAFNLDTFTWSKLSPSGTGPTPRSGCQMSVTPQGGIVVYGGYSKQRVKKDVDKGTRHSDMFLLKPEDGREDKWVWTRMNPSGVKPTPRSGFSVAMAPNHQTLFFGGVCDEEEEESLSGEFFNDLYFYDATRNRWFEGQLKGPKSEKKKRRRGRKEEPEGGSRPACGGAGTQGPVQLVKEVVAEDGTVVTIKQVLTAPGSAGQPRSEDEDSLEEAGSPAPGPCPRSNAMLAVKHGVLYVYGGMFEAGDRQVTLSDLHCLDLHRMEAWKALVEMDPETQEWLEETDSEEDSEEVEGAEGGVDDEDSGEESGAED
Chain of UniProt P29966 (P29966 whole entry, looked up): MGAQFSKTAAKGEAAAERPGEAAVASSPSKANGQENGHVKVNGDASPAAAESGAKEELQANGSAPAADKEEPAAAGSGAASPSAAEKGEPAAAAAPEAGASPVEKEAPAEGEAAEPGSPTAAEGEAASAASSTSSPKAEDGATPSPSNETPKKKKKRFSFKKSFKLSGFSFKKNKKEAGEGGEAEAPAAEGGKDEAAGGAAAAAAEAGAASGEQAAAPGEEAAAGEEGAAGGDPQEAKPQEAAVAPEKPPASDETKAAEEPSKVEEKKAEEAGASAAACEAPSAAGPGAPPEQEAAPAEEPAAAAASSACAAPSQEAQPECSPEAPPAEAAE
Chain of UniProt O14880 (O14880 whole entry, looked up): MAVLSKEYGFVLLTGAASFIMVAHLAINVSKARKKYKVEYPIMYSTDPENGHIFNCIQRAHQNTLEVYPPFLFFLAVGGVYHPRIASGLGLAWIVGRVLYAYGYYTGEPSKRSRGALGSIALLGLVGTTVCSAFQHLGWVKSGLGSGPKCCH
Chain of UniProt P07948 (P07948 whole entry, looked up): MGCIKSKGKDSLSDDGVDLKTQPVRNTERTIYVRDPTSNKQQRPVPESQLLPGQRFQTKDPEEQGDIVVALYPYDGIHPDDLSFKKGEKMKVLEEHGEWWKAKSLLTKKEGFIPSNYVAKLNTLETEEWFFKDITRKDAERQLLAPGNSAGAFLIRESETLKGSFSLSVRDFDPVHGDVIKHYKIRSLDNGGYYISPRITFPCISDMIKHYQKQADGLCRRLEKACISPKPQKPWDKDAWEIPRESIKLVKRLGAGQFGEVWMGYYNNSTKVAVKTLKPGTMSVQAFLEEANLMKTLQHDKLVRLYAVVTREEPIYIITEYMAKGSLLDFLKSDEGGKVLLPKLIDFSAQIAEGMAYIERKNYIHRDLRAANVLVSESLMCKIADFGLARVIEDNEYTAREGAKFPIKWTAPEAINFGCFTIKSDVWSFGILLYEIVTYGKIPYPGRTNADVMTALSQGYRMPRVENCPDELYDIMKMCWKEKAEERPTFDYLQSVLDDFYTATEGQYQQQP
Chain of UniProt Q8IW41 (Q8IW41 whole entry, looked up): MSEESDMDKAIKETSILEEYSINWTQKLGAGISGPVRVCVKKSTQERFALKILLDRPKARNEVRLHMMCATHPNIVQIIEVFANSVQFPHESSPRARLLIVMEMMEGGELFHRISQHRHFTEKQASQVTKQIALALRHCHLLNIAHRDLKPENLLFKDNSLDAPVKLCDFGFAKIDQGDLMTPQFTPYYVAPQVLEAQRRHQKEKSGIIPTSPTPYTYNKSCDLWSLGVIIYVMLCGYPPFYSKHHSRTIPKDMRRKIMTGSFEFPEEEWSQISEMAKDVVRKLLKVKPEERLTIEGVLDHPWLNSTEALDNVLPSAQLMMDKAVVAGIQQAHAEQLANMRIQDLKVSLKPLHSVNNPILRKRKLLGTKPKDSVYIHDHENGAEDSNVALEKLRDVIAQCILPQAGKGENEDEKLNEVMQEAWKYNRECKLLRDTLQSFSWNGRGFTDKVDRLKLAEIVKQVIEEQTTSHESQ
Chain of UniProt Q9BRT3 (Q9BRT3 whole entry, looked up): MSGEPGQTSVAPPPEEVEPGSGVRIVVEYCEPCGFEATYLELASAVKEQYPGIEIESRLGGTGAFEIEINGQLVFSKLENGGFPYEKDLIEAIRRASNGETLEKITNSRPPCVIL

Target | log2 fold change (saracatinib) | log2 fold change (sotrastaurin) | log2 fold change (alvocidib) | log2 fold change (Tubastatin A) | log2 fold change [1] | log2 fold change (defactinib) | log2 fold change (rucaparib) | log2 fold change [2] | log2 fold change (encorafenib) | log2 fold change [3] | log2 fold change [4] | log2 fold change (filanesib) | log2 fold change (zotarolimus) | log2 fold change (idasanutlin) | log2 fold change (alisertib) | log2 fold change [5] | log2 fold change (gefitinib) | log2 fold change [6] | log2 fold change (lapatinib) | log2 fold change (pictilisib)
MGST1 (UniProt P10620) | 0.042 | -0.013 | 0.01 | -0.174 | 0.009 | -0.037 | 0.003 | 0.021 | -0.147 | 0.018 | 0.039 | -0.019 | 0.006 | -0.06 | 0.013 | 0.152 | -0.036 | -0.043 | -0.009 | 0.112
KDELR2 (UniProt P33947) | 0.094 | 0.061 | 0.018 | -0.295 | 0.04 | -0.004 | -0.072 | -0.058 | -0.005 | 0.023 | -0.155 | -0.105 | 0.035 | -0.162 | -0.014 | -0.136 | -0.064 | 0.048 | -0.127 | -0.013
MIEN1 (UniProt Q9BRT3) | 0.049 | -0.067 | -0.141 | 0.069 | -0.002 | -0.067 | -0.032 | -0.019 | -0.051 | 0.129 | -0.084 | 0.085 | 0.015 | -0.009 | 0.034 | 0.061 | 0.027 | 0.001 | -0.016 | 0.001
MIER1 isoform 12 (UniProt Q8N108) | 0.026 | -0.024 | -0.079 | 0.297 (active) | -0.058 | -0.13 | -0.01 | -0.056 | -0.004 | 0.017 | -0.041 | -0.067 | -0.015 | -0.04 | -0.023 | -0.039 | -0.001 | 0.014 | 0.011 | -0.066
LYN (UniProt P07948) | -0.198 | -0.08 | 0 | 0.026 | -0.287 | -0.174 | 0.13 | -0.022 | 0.009 | 0.038 | -0.074 | 0.021 | 0.07 | -0.01 | 0.002 | 0.259 | -0.036 | 0.081 | 0.011 | 0.112
MFF (UniProt Q9GZY8) | 0.003 | -0.027 | -0.06 | 0.012 | -0.127 | -0.025 | -0.059 | -0.078 | 0.015 | 0.092 | 0.038 | 0.075 | -0.022 | 0.053 | 0.024 | -0.141 | 0.012 | 0.128 | -0.061 | 0.103
MGST3 (UniProt O14880) | 0.037 | 0.064 | 0.021 | -0.01 | -0.029 | 0.012 | -0.027 | -0.028 | -0.033 | 0.053 | -0.021 | -0.035 | -0.005 | 0.012 | 0.008 | 0.001 | 0.002 | 0.018 | -0.009 | 0.004
MFGE8 (UniProt Q08431) | -0.171 | -0.013 | 0.034 | 0.08 | 0.066 | 0.099 | -0.043 | -0.018 | 0.037 | -0.023 | -0.129 | 0.129 | -0.03 | 0.05 | -0.147 | 0.019 | 0.069 | -0.124 | 0.079 | 0.122
IRAK4 (UniProt Q9NWZ3) | -0.026 | -0.061 | -0.106 | 0.006 | 0.162 | -0.022 | 0.076 | 0.01 | 0.006 | -0.071 | 0.012 | -0.028 | 0.01 | 0.004 | -0.059 | 0.104 | 0.109 | 0.007 | -0.004 | -0.099
MICOS13 (UniProt Q5XKP0) | 0.039 | 0.01 | -0.001 | 0 | 0.005 | -0.07 | -0.041 | -0.017 | -0.028 | -0.005 | 0 | -0.095 | -0.048 | -0.144 | -0.014 | -0.082 | -0.032 | 0.079 | -0.063 | -0.001
MAPKAPK5 (UniProt Q8IW41) | 0.008 | -0.028 | 0.062 | 0.036 | -0.02 | -0.032 | 0.095 | -0.039 | -0.016 | 0 | -0.011 | -0.133 | 0.009 | -0.017 | -0.084 | 0.269 | 0 | -0.038 | 0.078 | 0.134
KCT2 (UniProt Q8NC54) | 0.027 | 0.042 | -0.095 | -0.003 | 0.096 | -0.088 | -0.008 | 0.031 | 0.063 | -0.036 | -0.015 | -0.036 | -0.044 | -0.029 | -0.074 | 0.021 | 0.032 | 0.039 | -0.002 | 0.023
KLHDC4 (UniProt Q8TBB5) | -0.006 | -0.037 | 0.074 | -0.072 | 0.02 | 0.021 | 0.115 | -0.029 | 0.106 | -0.066 | -0.045 | 0.435 (active) | 0.044 | 0.199 | -0.023 | 0.076 | 0.03 | 0.1 | -0.026 | 0.029
ILVBL (UniProt A1L0T0) | -0.022 | 0.135 | -0.162 | -0.02 | 0.002 | -0.054 | -0.024 | 0.052 | 0.059 | 0.019 | -0.008 | 0.006 | 0.072 | -0.106 | -0.088 | -0.001 | 0.075 | 0.082 | -0.011 | 0.031
MARCKS (UniProt P29966) | 0.019 | 0.077 | -0.016 | 0.039 | 0.005 | 0.009 | -0.02 | -0.02 | -0.014 | 0.002 | 0.108 | 0.004 | 0.001 | 0.062 | 0.006 | -0.016 | -0.003 | 0.069 | 0.019 | -0.225
KIF1B isoform 4 (UniProt O60333) | -0.033 | -0.014 | -0.018 | 0.025 | 0.016 | -0.004 | -0.006 | -0.097 | 0.023 | -0.016 | 0.008 | -0.128 | 0.024 | -0.006 | -0.044 | -0.014 | -0.004 | -0.04 | 0.013 | 0.037
